Test results as given in PubChem BioAssay AID1159580 (chemical genetic matrix, 2015).
The whole screen tested about 5,500 compounds, of which about 2,000 (36%) were called active. Another 18% or so got no clear call; they are omitted. Cut-off read from the data, not from the text of the source: active = normalized growth mostly below about 0.91 (no sharp cut-off); inconclusive = no clear call, values can overlap the other calls; inactive = mostly above about 0.92. Some of the results follow.

Test: chemical genetic growth profiling, strain panel (AID 1159580);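 note: tested at 20 µM; growth read once vehicle control cultures reached saturation at 30 °C; 1 = growth at the plate median or of vehicle wells; lower values mean less growth of the strain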
Conditions: S. cerevisiae deletion strains, growth OD

Measured: normalized growth

CC(=O)NCCCCCC(=O)O
inactive: locus YAL013W, strain DEP1, hits give low values 1.01 | locus YAL021C, strain ccr4, hits give low values 1.01 | locus YAL026C, strain drs2, hits give low values 0.978 | locus YAL030W, strain snc1, hits give low values 0.99 | locus YBL061C, strain skt5, hits give low values 0.99 | locus YBR009C, strain hhf1, hits give low values 0.979 | locus YBR021W, strain FUR4, hits give low values 1.02 | locus YBR023C, strain chs3, hits give low values 0.984 | locus YBR171W, strain sec66, hits give low values 0.999 | locus YBR229C, strain ROT2, hits give low values 1.01 | locus YBR231C, strain swc5, hits give low values 0.998 | locus YBR279W, strain paf1, hits give low values 0.998 | locus YCL011C, strain gbp2, hits give low values 0.968 | locus YCL016C, strain dcc1, hits give low values 1 | locus YCL029C, strain bik1, hits give low values 0.988 | locus YCL061C, strain MRC1, hits give low values 1 | locus YCL069W, strain vba3, hits give low values 0.979 | locus YCR088W, strain abp1, hits give low values 0.99 | locus YDL005C, strain med2, hits give low values 0.984 | locus YDL035C, strain GPR1, hits give low values 1.02 | locus YDL040C, strain nat1, hits give low values 0.995 | locus YDL074C, strain BRE1, hits give low values 1.04 | locus YDL101C, strain DUN1, hits give low values 1.02 | locus YDL134C, strain PPH21, hits give low values 1 | locus YDL185W, strain tfp1, hits give low values 0.985 | locus YDL192W, strain arf1, hits give low values 0.988 | locus YDR001C, strain nth1, hits give low values 0.987 | locus YDR069C, strain doa4, hits give low values 0.993 | locus YDR101C, strain arx1, hits give low values 0.986 | locus YDR137W, strain rgp1, hits give low values 1.01 | locus YDR159W, strain sac3, hits give low values 0.976 | locus YDR162C, strain NBP2, hits give low values 1.01 | locus YDR195W, strain ref2 0.982 | locus YDR297W, strain sur2, hits give low values 0.993 | locus YDR318W, strain mcm21, hits give low values 0.992 | locus YDR334W, strain swr1, hits give low values 0.979 | locus YDR335W, strain msn5, hits give low values 1 | locus YDR388W, hits give low values 0.97 | locus YDR392W, strain spt3, hits give low values 0.891 | locus YDR502C, strain sam2, hits give low values 0.98 | locus YEL003W, strain gim4, hits give low values 0.969 | locus YEL037C, strain rad23, hits give low values 0.972 | locus YEL061C, strain CIN8 (second series), hits give low values 0.977 | locus YEL061C, strain CIN8, hits give low values 1.01 | locus YER015W, strain faa2, hits give low values 1 | locus YER016W, strain bim1, hits give low values 0.997 | locus YER110C, hits give low values 0.986 | locus YER111C, strain swi4, hits give low values 0.967 | locus YER155C, strain BEM2 (second series), hits give low values 1.01 | locus YER155C, strain BEM2, hits give low values 1.01 | locus YER167W, strain BCK2, hits give low values 1 | locus YFR010W, strain ubp6, hits give low values 0.983 | locus YGL078C, strain dbp3, hits give low values 0.974 | locus YGL086W, strain mad1, hits give low values 1 | locus YGL167C, strain pmr1, hits give low values 0.969 | locus YGL173C, strain kem1, hits give low values 0.99 | locus YGL227W, strain vid30, hits give low values 0.97 | locus YGL240W, strain doc1, hits give low values 0.993 | locus YGL248W, strain PDE1, hits give low values 1.03 | locus YGL253W, strain hxk2, hits give low values 0.991 | locus YGR135W, strain pre9, hits give low values 0.979 | locus YGR229C, strain SMI1, hits give low values 1.01 | locus YGR252W, strain gcn5, hits give low values 0.954 | locus YHR013C, strain ard1, hits give low values 0.946 | locus YHR027C, strain rpn1, hits give low values 1.01 | locus YHR030C, strain SLT2, hits give low values 1.01 | locus YHR079C, strain IRE1 (second series), hits give low values 0.992 | locus YHR094C, strain hxt1, hits give low values 0.984 | locus YHR129C, strain ARP1, hits give low values 1.01 | locus YHR142W, strain chs7, hits give low values 1.02 | locus YHR200W, strain rpn10, hits give low values 0.994 | locus YIL066C, strain RNR3, hits give low values 1.03 | locus YIL073C, strain SPO22, hits give low values 0.979 | locus YIL125W, strain kgd1, hits give low values 0.981 | locus YIR030C, strain dcg1, hits give low values 0.998 | locus YJL092W, strain hpr5, hits give low values 0.99 | locus YJL095W, strain BCK1 (second series), hits give low values 1.01 | locus YJL095W, strain BCK1, hits give low values 1.03 | locus YJL115W, strain asf1, hits give low values 0.98 | locus YJL129C, strain trk1, hits give low values 1 | locus YJL134W, strain LCB3, hits give low values 1.01 | locus YJL154C, strain vps35, hits give low values 0.978 | locus YJL164C, strain tpk1, hits give low values 1.02 | locus YJL166W, strain qcr8, hits give low values 1.01 | locus YJL168C, strain set2, hits give low values 0.986 | locus YJL187C, strain SWE1 (second series), hits give low values 1.03
